Cruzain inh noDet – qHTS Assay for Promiscuous and Specific Inhibitors of Cruzain (without detergent); Potency, µM, actives largely listed as inhibitors; purified cruzain, Z-FR-AMC fluorescence, no detergent; Cruzipain (Trypanosoma cruzi), P25779; actives 2.3% (n = 200,000); further: nearly all actives have a fitted effect of over 40% in size
Target sequence (P25779 123-467 limits assumed): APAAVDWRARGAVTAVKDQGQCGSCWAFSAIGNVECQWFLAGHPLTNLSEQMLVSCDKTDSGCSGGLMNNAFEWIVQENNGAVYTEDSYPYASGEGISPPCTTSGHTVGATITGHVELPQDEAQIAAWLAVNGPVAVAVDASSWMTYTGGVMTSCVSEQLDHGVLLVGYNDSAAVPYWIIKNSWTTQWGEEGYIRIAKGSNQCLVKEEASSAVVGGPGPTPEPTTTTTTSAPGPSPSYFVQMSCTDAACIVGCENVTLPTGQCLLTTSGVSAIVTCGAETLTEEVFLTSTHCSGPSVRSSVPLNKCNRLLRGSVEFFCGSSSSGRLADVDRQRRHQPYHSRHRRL
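Detergent-free condition (0.00005% Triton X-100) in acetate buffer pH 5.5 with DTT. 1.5 nM enzyme and compound were pre-mixed 15 min, then 2 uM Z-FR-AMC substrate added; reaction progress from fluorescence change between first and third reads (60 s).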
NS1 inh – qHTS Assay for Inhibitors of Influenza NS1 Protein Function. actives 0.4% (n = 270,000). Potency, µM (top dose mostly 46.1 µM). AID 2326, 2010; calls by dose curve; further: actives are rising curves; nearly all actives have a fitted effect of over 50% in size
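OD600 was taken as the measure of yeast growth restored by compound in an NS1-expressing S. cerevisiae strain. Cells had been washed out of glucose medium and diluted 1:100 into galactose -URA medium, pH 6.0.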
Cruzain Triton – qHTS Assay for Promiscuous and Specific Inhibitors of Cruzain (with detergent) | Cruzipain (Trypanosoma cruzi), P25779 | purified cruzain, Z-FR-AMC fluorescence, 0.01% Triton | Potency, µM, usual class: inhibitors | actives 0.43% (n = 200,000) | AID 1478, 2009; further: nearly all actives have a fitted effect of over 40% in size
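Detergent-containing arm of a paired screen for aggregation-based inhibition: 0.01% Triton X-100 present. Cruzain at 1.5 nM cleaved 2 uM Z-FR-AMC at pH 5.5 with 5 mM DTT; AMC fluorescence gain over 60 s measured activity.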
Of the large screens only hits and unclear results are named; the others gave an inactive call. Shown is part of a subset that was picked to be rich in hits. Unless noted, the call rests on the fitted dose curve; in most records, active means well fitted curve in the direction sought with a large enough effect; inconclusive means small, poorly fitted or top-dose-only effect, or another doubt; inactive means no such curve, though single readings can be large; an effect the other way counts as inactive or inconclusive.

COc1cc2c(cc1OC)C1O[C@](CCCCN3C(=O)c4ccccc4C3=O)(C2)OC2=C1C(=O)CC(C)(C)C2	none (no result: Cruzain inh noDet, Cruzain Triton)
CCCCNc1nc(C)nc2c1nc(-c1ccccc1)n2CCN1CCCCC1	none (no result: NS1 inh)
Cc1cccc(OCC(=O)Nc2ccc(N3CCN(S(C)(=O)=O)CC3)cc2)c1C	Cruzain inh noDet 13µM
CC(C)C1O[C@H](/C=C\c2ccccc2)OCC1(C)C (stereo not given in full)	none
O=C(O)[C@H]1CN[C@H](C(=O)O)C1	none (no result: NS1 inh)
CCOC(=O)CC(=O)CSc1nc2sc(C)cc2c(=O)n1Cc1ccco1	none
COc1ccc(OC/C(O)=C(\C#N)c2nc3ccccc3[nH]2)cc1	Cruzain inh noDet 25.1µM
COC(=O)CN(C#N)c1nc(SC)nc(N(C)C)n1	Cruzain inh noDet 13µM, Cruzain Triton 16µM
COc1cc(SC#N)ccc1N=Cc1c(C)[nH]n(-c2ccc(Cl)cc2)c1=O	Cruzain inh noDet 20µM
CCC1CN(C(=O)N2CCC(C(=O)NCCc3cc(OC)ccc3OC)CC2)c2ccccc2O1 (stereo not given)	none (no result: NS1 inh)
CCCOc1ccc(C(=O)NC(=S)Nc2nc3ccccc3s2)cc1	Cruzain inh noDet inconclusive
CCCN1CCN(CCCNC(=O)c2cnn(-c3ccc(F)cc3)c2-n2cccc2)CC1	none (no result: NS1 inh)
O=C1[C@@H]2Cc3c([nH]c4ccccc34)[C@@H](c3ccccc3)N2C(=O)[C@@H]2Cc3c([nH]c4ccccc34)[C@@H](c3ccccc3)N12	Cruzain inh noDet 10µM, NS1 inh inconclusive
O=C1NCC(=O)N2C(c3ccccc3)c3[nH]c4ccccc4c3C[C@@H]12 (stereo not given in full)	none (no result: Cruzain inh noDet, Cruzain Triton)
Cc1cc2c(cc3c(SCc4ccc(Cl)cc4)nncn32)o1	none (no result: NS1 inh)
C/C(=N\NC(=O)CSCc1ccc(Cl)cc1)c1ccc(NC(=O)c2ccccc2)cc1	Cruzain inh noDet 25.1µM
CN(C)c1ccc(/C=C2\SC(=S)N(Nc3ncc(C(F)(F)F)cc3Cl)C2=O)cc1	Cruzain inh noDet 12.6µM
CC(C)n1cc(/C=N/Nc2ccc(Cl)c(C(=O)O)c2)c2ccccc21	none (no result: Cruzain inh noDet, Cruzain Triton)
Cc1cc(N=Cc2c(O)n(-c3ccc4c(c3)OCO4)c(=O)c3ccccc23)ccn1	none
COC(=O)[C@H]1[C@@H]2C[C@H]3c4[nH]c5ccccc5c4CCN3C[C@@H]2CC[C@@H]1O	none (no result: NS1 inh)
O=C1CC(/C=C/c2ccccc2)(C(=O)NC2CCCC2)N1c1ccc(S(=O)(=O)N2CCCC2)cc1 (stereo not given)	Cruzain inh noDet inconclusive
CCCCC/C=C\C/C=C\CCCCCCCCCC(=O)NC(C)C(=O)O (stereo not given)	none (no result: NS1 inh)
CC(=O)c1cc2c(cc1O)OC(C)(C)C=C2	none (no result: NS1 inh)
CCn1cc2nc(SCC(=O)Nc3ccccc3F)n(Cc3ccc(C)cc3)c(=O)c2n1	none (no result: NS1 inh)
Cc1ccc(C(=O)NCC(=O)OC(C)C(=O)NCCC2=CCCCC2)cc1C (stereo not given)	Cruzain inh noDet inconclusive, Cruzain Triton 22µM
COc1ccc(-c2cn3cccnc3n2)cc1F	Cruzain inh noDet 20µM
CCNc1ncc2ncc(=O)n(CCOC)c2n1	none (no result: NS1 inh)
Cc1ccc(NC(=O)Cn2c(-c3nonc3N)nc3ccccc32)cc1Cl	Cruzain inh noDet 7.94µM (no result: NS1 inh)
Cc1ccc(-c2[nH]c3ccccc3c2SCCNC(=O)c2cc3ccccc3oc2=O)cc1	Cruzain inh noDet inconclusive, NS1 inh inconclusive
CC(C)CCn1c(=O)c2sccc2n2c(CCCC(=O)NCCc3ccccc3)nnc12	Cruzain inh noDet inconclusive (no result: NS1 inh)
O=C1OCC2=C1C(c1cccc(Cl)c1)CC(=O)N2c1ccc(C(F)(F)F)cc1 (stereo not given)	none (no result: NS1 inh)
CC(OC(=O)c1c2c(nc3ccccc13)/C(=C\c1ccc3c(c1)OCO3)CCC2)C(=O)Nc1ccc(S(N)(=O)=O)cc1 (stereo not given)	Cruzain inh noDet 15.8µM, NS1 inh 11.2µM
Cc1cc(C(C)(C)C)c(OCCCN2CCOCC2)c(C(C)(C)C)c1	none
COc1ccc(Br)cc1/C=N/NC(=O)Cn1nnnc1N	none (no result: Cruzain inh noDet, Cruzain Triton)
Cc1cc(C)cc(OCCSc2nc3ccc(NC(=O)c4cccs4)cc3s2)c1	Cruzain inh noDet 20µM (no result: NS1 inh)
O=c1oc(-c2cccs2)nc2sc3c(c12)CCCC3	Cruzain inh noDet inconclusive
CCOC(=O)CCC(=O)Nc1ccc(S(=O)(=O)N2CCc3ccccc32)cc1	none (no result: Cruzain inh noDet, Cruzain Triton)
CCc1ccc2[nH]c(O)c(N=Nc3nc(-c4ccccc4)cs3)c2c1	Cruzain inh noDet 20µM
Cc1sc(NC(=O)CSc2nnc(C(C)C)n2C)c(C#N)c1C	none
Nc1cc(N)nc(SCC(=O)Nc2ccc3c(c2)OCO3)n1	none (no result: Cruzain inh noDet, Cruzain Triton)
C/C(=N/NC(=O)c1cc(-c2cccc([N+](=O)[O-])c2)n[nH]1)c1ccc(Cl)cc1	Cruzain inh noDet 6.31µM
COc1ccc(-n2c(=O)cnc3cnc(N4CCNCC4)nc32)cc1	none (no result: NS1 inh)
CC(C)c1ccccc1NC(=O)Cn1c(/C=C/c2ccccc2)nc2ccccc21	none (no result: Cruzain inh noDet, Cruzain Triton)
COc1cccc([C@@H]2Oc3ccc(OC)cc3C[C@H]2OC(=O)NCc2ccco2)c1	none (no result: NS1 inh)
COc1ccc(-c2cc(C(F)(F)F)nc(SCC(=O)NCCc3ccc(OC)c(OC)c3)n2)cc1	none (no result: NS1 inh)
COc1cc2c(cc1NC(=O)Nc1ccccc1)oc1ccccc12	Cruzain inh noDet inconclusive
Fc1ccc(Nc2ccnc(-c3ccc4c(c3)OCO4)n2)cc1	none (no result: NS1 inh)
COc1cccc([C@@H]2Oc3ccc(Br)cc3C[C@H]2O)c1	none (no result: NS1 inh)
COc1ccc(NC(=O)c2oc3ccc(S(=O)(=O)N4CCC5(CC4)OCCO5)cc3c2C)cc1Cl	none (no result: NS1 inh)
COc1ccc(-c2coc3cc4oc(=O)cc(-c5ccccc5)c4cc23)cc1F	Cruzain inh noDet 10µM
CN(Cc1ccccc1)S(=O)(=O)c1ccc(NC(=S)NC(=O)C2CCCC2)cc1	Cruzain inh noDet 2.51µM
O=c1oc(-c2ccccc2)nc2c1C1(CCCCC1)Cc1ccccc1-2	Cruzain inh noDet 25.1µM
O=C(COc1cccc(Cl)c1)N/N=C\c1cc2ccccc2nc1Cl	none
N#Cc1cccc(NC(=O)c2nc(-c3ccccc3)n(-c3ccccc3)n2)c1	none
CCCOc1ccc(C(=O)NC(=S)Nc2nc3ccc(C)cc3s2)cc1	Cruzain inh noDet 25µM
CCCCOc1ccc(-c2c(C#N)c(N)nc(SCC(N)=O)c2C#N)cc1	NS1 inh inconclusive
O=C1C(=C2CCCCC2)SC(=S)N1Cc1ccco1	Cruzain inh noDet 15.8µM, Cruzain Triton 20µM
Clc1cccc(-n2ncc3c(NCCCN4CCOCC4)ncnc32)c1	none (no result: NS1 inh)
O=C(O)[C@@H]1CCCN1Cc1c[nH]c2ccccc12	none
COc1ccc(C(=O)Nc2ccccc2-c2nc3ccccc3s2)c(OC)c1	none (no result: NS1 inh)
Cc1cc2c(=O)n(Cc3ccco3)c(SCC(=O)c3ccc(Cl)s3)nc2s1	Cruzain inh noDet 25µM
OC[C@@H]1[C@@H](c2ccc(Cl)cc2)C(c2ccc(F)cc2)=NN1c1ccccc1	Cruzain inh noDet 25.1µM (no result: NS1 inh)
CCOC(=O)[C@@H](O)Cc1cnc2ccccc2n1	none
CN(C)Cc1cc(C(C)(C)C)ccc1-c1ccc(C(C)(C)C)cc1CN(C)C	none

Screens (PubChem BioAssay)
